VACV mCherry inh – inhibitors of vaccinia virus infection (mCherry reporter signal). Vaccinia virus mCherry reporter infection, fluorescence. Potency, µM (doses to about 36.5 µM), for the others: at the highest dose activity change, negative = inhibition, most hits filed as inhibitors. actives 0.63% (n = 310,000). AID 720579; calls by dose curve; tested in A549 cells; further: potency means the concentration at half of the fitted maximal effect; nearly all actives have a fitted effect of over 35% in size
HCMV antiviral – blocks human cytomegalovirus replication. HFF cells, HCMV-luciferase reporter, 72 h; active compounds read low. AID 1259415. actives 4.5% (n = 410,000). activity change, negative = inhibition, % at 57.5 µM; in the data active means activity change below about -60%; inconclusive means no clear call, values can overlap the other calls; inactive means above about -39%
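Cell-based, HFFs, 1000 cells/well, 16 h 37C; cpds in DMSO + HCMV-luc, MOI 1 PFU/cell; 72 h 37C; OneGlo luminescence after 5 min RT; norm. to buffer vs Salinomycin 10uM.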
HCV inh – HCV inhibition; Huh7.5.1 HCVcc-Cre infection, luciferase reporter, 44 h; Potency, µM (titrated, usually from 41.8 µM), for inactives: at the top dose activity change, negative = inhibition, usual class: inhibitors; actives 3.4% (n = 340,000); further: potency means the concentration at half of the fitted maximal effect
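Cells (1,000/well) were plated 4 h before compound, then infected with HCVcc-Cre virus (~0.5 moi). After 44 h further culture, infection was read as luciferase luminescence following a 15 min substrate incubation at room temperature.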
VACV Venus inh – inhibitors of vaccinia virus (Venus reporter); actives 0.46% (n = 330,000); Vaccinia virus Venus reporter expression, fluorescence; AID 720580; Potency, µM (series often up to 36.5 µM), for the others: at the highest dose activity change, negative = inhibition, most hits filed as inhibitors; calls by dose curve; tested in A549 cells; further: potency means the concentration at half of the fitted maximal effect; nearly all actives have a fitted effect of over 30% in size
FMDV antiviral – antivirals against foot and mouth disease virus | actives 1.2% (n = 410,000) | FMDV antiviral cell-based qHTS | AID 1159524 | Potency, µM (highest dose often 57.9 µM), inactives show at the highest dose activity change, negative = inhibition, most hits filed as inhibitors; calls by dose curve; tested in HEK293T cells; further: read-out not given here; potency means the concentration at half of the fitted maximal effect; nearly all actives have a fitted effect of over 45% in size
Sm TGR inh – S. mansoni TGR enzyme inhibition; Q962Y6; purified TGR, DTNB reduction, TNB absorbance 405 nm; Potency, µM (top dose mostly 114 µM), for the others: at the highest dose activity change, negative = inhibition, actives largely listed as inhibitors; actives 3% (n = 360,000); further: potency means the concentration at half of the fitted maximal effect; nearly all actives have a fitted effect of over 60% in size
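Kinetic colorimetric format: TGR-catalysed, NADPH-driven DTNB reduction monitored via TNB absorbance. Enzyme dispensed at 20 nM; compound exposure 15 min at room temperature before reaction start.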
The depositor's hits bear a star; i = inactive; ? = inconclusive; / = no result given; ! = not active in a repeat; [ ] = dose if it differs, or a comment. A selection: hits, their analogues and other compounds. The true share with any hit is near 9.3%. Unless noted, the call rests on the fitted dose curve; in most records, active means well fitted curve in the direction sought with a large enough effect; inconclusive means small, poorly fitted or top-dose-only effect, or another doubt; inactive means no such curve, though single readings can be large; an effect the other way counts as inactive or inconclusive. On the % scale 0 is the no-effect control and ±100 the full control effect.

SMILES | VACV mCherry inh | HCMV antiviral | HCV inh | VACV Venus inh | FMDV antiviral | Sm TGR inh
COc1ccc2c(Sc3ccc(Cl)cc3)c(C(=O)N3CCC(C)CC3)[nH]c2c1 | -16% | 36 | / | -10% | 91% | -16%
N#CCC(=O)Nc1ccc(C(=O)OCC(=O)NC(=O)Cc2ccccc2)cc1 | -11% | -13 | -5% | 3% | 47% | -16%
CCn1c(/C=C/c2ccccc2)nc2ccccc2c1=O | / | -61* | ? | / | -24% | 9%
CC(CNc1nc2ccccc2c2nc(-c3ccccc3)nn12)c1ccccc1 (configuration not stated) | 0% | -94* | / | 1% | ? | 1%
CC1(C)C=Cc2c(ccc3c2OC[C@H](c2ccc(O)cc2O)C3)O1 | -29% | ? | ? | ? | 0% | 7%
C=CCn1c(SCC(=O)c2ccccc2)nnc1-c1cc2ccccc2o1 | / | ? | ? | -28% | 40µM* | -20%
COc1ccc(S(=O)(=O)N2CCOC2CNC(=O)C(=O)NCCCc2ccccc2)cc1 (configuration not stated) | -19% | -21 | / | -22% | -30% | -1%
Cc1cc(NS(=O)(=O)c2ccc(NC(=O)/C=C/c3ccco3)cc2)nc(C)n1 | -7% | 2 | -3% | -5% | 9% | 4µM*
Cc1ccccc1NC(=S)Nc1cccc2cnccc12 | -8% | -65* | -11% | 0% | ? | ?
Cc1nn(C)cc1[C@@H]1C[C@H]2CN(Cc3cccc(Cl)c3)C(=O)[C@]23CCCN13 | ? | -19 | 3% | -26% | 9% | -11%
COCCCNCC(=O)c1c(N)n(Cc2ccccc2)c(=O)n(C)c1=O | -13% | 17 | 14% | -9% | -6% | 0%
Cc1ccccc1NC1=C/C(=N\S(=O)(=O)c2cccs2)c2ccccc2C1=O | / | -106* | 3.5µM* | / | 10µM* | ?
COC(=O)c1c(NC(=O)COc2ccc(OC)cc2)sc2c1CCC(C)C2 (configuration not stated) | -20% | -9 | / | -13% | ? | 11%
CN(CC(=O)N1CC=C(c2ccccc2)CC1)S(=O)(=O)c1cnc[nH]1 | -9%[1.46 µM] | -2 | 6% | -9% | -13% | -1%
CCn1c2ccccc2c2cc(NC(=O)CSc3nnc(-c4ccccc4OC)n3N)ccc21 | / | -16 | ? | / | -25% | 3%
Cc1ccc(Cn2c(SCC(N)=O)nc3c2c(=O)n(C)c(=O)n3C)cc1 | i | 97 | 11µM* | -23% | / | 5%
COc1ccc(N2CCN(C(=O)COc3ccc4c(C)c(C)c(=O)oc4c3C)CC2)cc1 | / | / | 5% | / | 2% | -2%
O=C(Nc1ccccc1N1CCCCC1)C1CCN(S(=O)(=O)c2ccccc2C(F)(F)F)CC1 | -11% | -61* | ? | -9% | -21% | 2%
CN(c1cccc(NC(=O)c2ccc(N(C)S(=O)(=O)c3ccccc3)cc2)c1)S(C)(=O)=O | / | -72* | 8.9µM* | / | 14µM* | 12%
COc1ccc(-n2c(-c3ccc(Br)cc3)c[n+]3c2CCCCC3)cc1 | -11% | -87* | 10% | -17% | -20% | -10%
Cc1cccc(C(=O)N2CCc3cc(CNS(=O)(=O)c4cccs4)ccc32)c1 | -22% | -62* | / | -28% | ? | 0%
Cc1ccc(NC(=O)Cc2ccccc2Cl)cc1S(=O)(=O)N(C)C | ? | -35 | ? | -22% | -17% | -3%
CCOc1ccc(N(CC(=O)N2CCCCCC2)S(=O)(=O)c2ccc(F)cc2)cc1 | / | -13 | 12% | / | 0% | ?
Cc1ccc(Nc2nc(-c3ccc(F)cc3)cs2)nc1 | / | 107 | -16% | / | 53% | 41%
O=C(CCN1Cc2ccccc2C1)c1ccc2c(c1)OCCO2 | -24% | -4 | -13% | -9% | / | 0.89µM*
Cc1ccc(SCc2[nH]nc3c2C(c2ccc(C)o2)C(C#N)=C(N)O3)cc1 (configuration not stated) | / | -12 | 18% | / | ? | 25µM*
CC(C)NC(=O)c1ccc(COc2cccc3ccccc23)o1 | -26% | 0 | / | -22% | ? | /
